The results in this text go back to PubChem BioAssay.

The structures appear in SMILES notation. A number with no mark means an inactive call. For some assays here: Entries with a potency or affinity are not part of this list. Calls of active or inactive are those of the source. Unless noted, no rule for the calls is given here.

The nature of assay [1]: antimalarial activity against Dd2 strain (AID 2302;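 active = growth inhibition above 50% at the single 2 µM test dose, taken to imply half-maximal potency below 2 µM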;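 also: 0% = DMSO untreated growth and 100% = chloroquine plus artemisinin killed control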). The note with it: P. falciparum Dd2 in RBCs, LDH growth readout, 72 h; at 2 µM; stronger effect = higher value.
Assay [2] can be described thus: human hepatoma cell viability loss – ATP luminescence, cytotoxicity control for P. falciparum antimalarial project, primary screen (AID 2303;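 active = inhibition above 50%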;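 also: 0% = DMSO wells and 100% = digitonin-killed cells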). The note with it: HepG2 viability, 24-48 h, at 10 µM, stronger effect = higher value.
Assay [3] has as its target L-lactate dehydrogenase (Plasmodium falciparum (isolate CDC / Honduras)) (UniProt Q27743). Kind of assay: PfLDH activity inhibition – cell lysate, 3D7 strain, counter-screen for P. falciparum growth inhibition project (AID 2304).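 Also: 0% = vehicle and 100% = reference inhibitor.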 The note with it: P. falciparum 3D7 crude extract, LDH APAD/NBT absorbance; at 2 µM; stronger effect = higher value.
Assay [4] can be described thus: inhibition of 3D7 malaria parasite growth – strain 3D7 (AID 2306).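 Also: 0% = DMSO wells and 100% = chloroquine plus artemisinin control wells.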 To be noted: P. falciparum 3D7 erythrocytic growth, LDH absorbance, 72 h; at 2 µM; stronger effect = higher value.
The target of assay [5] is Calcium-dependent protein kinase 1 (Plasmodium falciparum (isolate 3D7)) (UniProt P62344). As to the kind of experiment: PfCDPK1 kinase inhibitors, biochemical, TCAMS library (AID 1159585; cut-off not given, nearly all actives have IC50 up to about 0.98 µM;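 also: inhibitors leave more ATP so luminescence rises with inhibition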). To be noted: recombinant PfCDPK1, Kinase-Glo ATP depletion luminescence.
Sequence of Calcium-dependent protein kinase 1 (Plasmodium falciparum (isolate 3D7)) (P62344 whole entry, looked up): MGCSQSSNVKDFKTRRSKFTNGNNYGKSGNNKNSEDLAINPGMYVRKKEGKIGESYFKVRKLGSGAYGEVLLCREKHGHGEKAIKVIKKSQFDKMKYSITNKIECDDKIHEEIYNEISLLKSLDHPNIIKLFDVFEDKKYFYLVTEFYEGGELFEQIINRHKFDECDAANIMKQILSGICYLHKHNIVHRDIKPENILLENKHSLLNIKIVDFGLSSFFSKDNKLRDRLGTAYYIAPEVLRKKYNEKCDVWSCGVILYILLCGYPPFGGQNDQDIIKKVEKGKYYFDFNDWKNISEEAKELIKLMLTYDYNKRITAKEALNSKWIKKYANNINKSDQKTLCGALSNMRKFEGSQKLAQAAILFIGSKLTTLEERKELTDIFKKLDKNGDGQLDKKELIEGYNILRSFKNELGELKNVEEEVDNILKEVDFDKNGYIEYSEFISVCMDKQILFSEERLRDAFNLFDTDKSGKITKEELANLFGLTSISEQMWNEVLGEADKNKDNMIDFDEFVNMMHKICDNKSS
Assay [6] addresses Plasmodium falciparum protein kinase 6 (PK6, PF3D7_1337100) (UniProt Q8IDW1). Kind of assay: PfPK6 kinase inhibitors, biochemical, TCAMS library (AID 1159586). To be noted: recombinant PfPK6, Kinase-Glo ATP depletion luminescence.
Assay [7] addresses Protein kinase 7 (PK7), Plasmodium falciparum 3D7 (PF3D7_0213400) (UniProt Q7YTF7). Kind of assay: inhibition of Plasmodium PK7 catalytic activity – biochemical, TCAMS antimalarial set, Kinase-Glo luminescence (AID 1159587). To be noted: recombinant PfPK7, Kinase-Glo ATP depletion luminescence.
For assay [8], the target named is Calcium-dependent protein kinase 4 (Plasmodium falciparum (isolate 3D7)) (UniProt Q8IBS5). Kind of assay: PfCDPK4 kinase inhibitors, biochemical, TCAMS library (AID 1159588; cut-off not given, nearly all actives have IC50 up to about 0.91 µM). To be noted: recombinant PfCDPK4, Kinase-Glo ATP depletion luminescence.
Sequence of Calcium-dependent protein kinase 4 (Plasmodium falciparum (isolate 3D7)) (Q8IBS5 whole entry, looked up): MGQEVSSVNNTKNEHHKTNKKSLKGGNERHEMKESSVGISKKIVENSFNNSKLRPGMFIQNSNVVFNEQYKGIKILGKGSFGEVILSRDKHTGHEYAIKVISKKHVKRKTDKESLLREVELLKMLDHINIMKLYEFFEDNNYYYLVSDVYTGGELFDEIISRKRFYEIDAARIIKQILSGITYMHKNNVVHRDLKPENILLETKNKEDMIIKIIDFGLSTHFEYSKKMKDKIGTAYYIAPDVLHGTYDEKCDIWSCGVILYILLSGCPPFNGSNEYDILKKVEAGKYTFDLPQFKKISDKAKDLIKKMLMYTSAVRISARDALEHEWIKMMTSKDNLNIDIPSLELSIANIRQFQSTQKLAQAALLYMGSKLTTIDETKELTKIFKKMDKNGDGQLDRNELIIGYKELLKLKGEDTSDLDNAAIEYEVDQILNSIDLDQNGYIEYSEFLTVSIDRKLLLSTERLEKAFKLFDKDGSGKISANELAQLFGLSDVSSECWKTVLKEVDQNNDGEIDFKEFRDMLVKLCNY

Sequence of Plasmodium falciparum protein kinase 6 (PK6, PF3D7_1337100) (Q8IDW1 1-305): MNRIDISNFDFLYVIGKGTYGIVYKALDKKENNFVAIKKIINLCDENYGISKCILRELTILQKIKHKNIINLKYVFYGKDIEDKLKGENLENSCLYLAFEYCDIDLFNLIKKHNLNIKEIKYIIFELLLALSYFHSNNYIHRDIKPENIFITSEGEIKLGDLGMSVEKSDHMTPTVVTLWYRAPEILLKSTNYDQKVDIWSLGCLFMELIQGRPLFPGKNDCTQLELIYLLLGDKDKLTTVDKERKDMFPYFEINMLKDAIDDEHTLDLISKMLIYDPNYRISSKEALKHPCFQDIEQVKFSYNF
Sequence of L-lactate dehydrogenase (Plasmodium falciparum (isolate CDC / Honduras)) (Q27743 whole entry, looked up): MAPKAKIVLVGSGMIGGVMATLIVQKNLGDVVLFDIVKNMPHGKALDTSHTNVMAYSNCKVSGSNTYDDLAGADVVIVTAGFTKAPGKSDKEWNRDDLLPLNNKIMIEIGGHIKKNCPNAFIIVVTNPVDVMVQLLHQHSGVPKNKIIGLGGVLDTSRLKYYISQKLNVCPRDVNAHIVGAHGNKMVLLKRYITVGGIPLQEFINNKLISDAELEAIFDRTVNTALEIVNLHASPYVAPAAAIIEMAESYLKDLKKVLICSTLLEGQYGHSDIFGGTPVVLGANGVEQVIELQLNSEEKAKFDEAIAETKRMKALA
Sequence of Protein kinase 7 (PK7), Plasmodium falciparum 3D7 (PF3D7_0213400) (Q7YTF7 1-343): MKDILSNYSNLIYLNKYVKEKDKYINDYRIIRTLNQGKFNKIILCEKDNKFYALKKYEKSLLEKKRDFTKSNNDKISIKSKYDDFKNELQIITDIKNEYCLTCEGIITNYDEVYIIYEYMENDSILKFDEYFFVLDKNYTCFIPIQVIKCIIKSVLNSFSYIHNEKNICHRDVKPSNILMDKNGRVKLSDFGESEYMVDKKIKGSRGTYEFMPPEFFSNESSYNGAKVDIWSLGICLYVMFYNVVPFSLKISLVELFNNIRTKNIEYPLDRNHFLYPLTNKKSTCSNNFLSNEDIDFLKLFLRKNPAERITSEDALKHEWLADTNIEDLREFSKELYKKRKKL

In the case of `Cc1cc(Cc2ccc(S(=O)(=O)c3cc4c(cc3O)CCN(C)CC4)cc2)ccc1Cl`, the results for the growth inhibition in assay [1] and in assay [4] were 12% and 96% (active), respectively. Besides, the inhibition was 7% in assay [2] and 0% in assay [3]. Also, the result in assay [5], in assay [6], in assay [7] and in assay [8] was inactive.

Turning to `Cc1ccc(NC(=O)c2ccc3ncccc3c2)cc1OC1CCN(C(C)C)C1` (configuration not stated), the growth inhibition in assay [1] was 37%; in assay [4], 95% (active). The figures for the inhibition in assay [2] and in assay [3] were 12% and 1%, respectively. For the same molecule, the result in assay [5], in assay [6], in assay [7] and in assay [8] was inactive.

`COc1ccccc1C(C)NCC(=O)Nc1cc(C(F)(F)F)ccc1Cl` (configuration not stated): the figures for the growth inhibition in assay [1] and in assay [4] were 85% (active) and 97% (active), respectively. Moreover, the inhibition in assay [2] is 4%; in assay [3] it was -3%. Besides, the result in assay [5], in assay [6], in assay [7] and in assay [8] was inactive.

As to `CN1CCC(C(=O)Nc2ccc(-c3cccc(-c4nc5ccc(F)cc5[nH]4)c3)cc2)CC1`, the figures for the growth inhibition in assay [1] and in assay [4] were 5% and 101% (active), respectively. The inhibition in assay [2] was 19%; in assay [3] it was 5%. For the same molecule, the outcome in assay [5], in assay [6], in assay [7] and in assay [8] was inactive.

As for `COC1(C)Oc2ccc3cccc([N+](=O)[O-])c3c2C1=O` (configuration not stated), the growth inhibition was -4% in assay [1] and 98% (active) in assay [4]. Also, the inhibition in assay [2] is 3%; in assay [3] it was -2%. For the same molecule, the outcome in assay [5], in assay [6], in assay [7] and in assay [8] was inactive.

`NCc1ccc(-c2ccc3c(N)nccc3c2)cc1`: the growth inhibition in assay [1] was 92% (active); in assay [4] it was 100% (active). Also, the inhibition is 28% in assay [2] and 0% in assay [3]. The result in assay [5], in assay [6], in assay [7] and in assay [8] was inactive.

Turning to `Cc1cccc2[nH]c(-c3ccc(-c4cccc(CN5CCCC(N)C5)c4)s3)nc12` (configuration not stated), the growth inhibition in assay [1] is 94% (active); in assay [4], 100% (active). The values for the inhibition in assay [2] and in assay [3] were 17% and 4%, respectively. Moreover, the result in assay [5], in assay [6], in assay [7] and in assay [8] was inactive.

With `Cc1ccc(C)c(Cn2ccc3nc(Cl)nc(Cl)c32)c1`, the growth inhibition is 68% (active) in assay [1] and 95% (active) in assay [4]. Moreover, the inhibition in assay [2] is -10%; in assay [3] it was -2%. Besides, the outcome in assay [5], in assay [6], in assay [7] and in assay [8] was inactive.

As to `Cc1nc(N)nc(N)c1Oc1cccc(Cl)c1`, the growth inhibition is -3% in assay [1] and 94% (active) in assay [4]. The inhibition in assay [2] is 49%; in assay [3], 3%. Also, the outcome in assay [5], in assay [6], in assay [7] and in assay [8] was inactive.

Regarding `COc1ccc(CCCON2C(N)=NC(N)=NC2(C)C)cc1`, the growth inhibition is 94% (active) in assay [1] and 95% (active) in assay [4]. In addition, the inhibition is 61% (active) in assay [2] and -1% in assay [3]. Further, the outcome in assay [5], in assay [6], in assay [7] and in assay [8] was inactive.

Turning to `CCCc1cc(C)ccc1OCCCON1C(N)=NC(N)=NC1(C)C`, the growth inhibition in assay [1] and in assay [4] was 97% (active) each time. Also, the inhibition in assay [2] is 64% (active); in assay [3], 2%. Also, the outcome in assay [5], in assay [6], in assay [7] and in assay [8] was inactive.

For the molecule `CCCCN(CCCC)CC(O)c1cc(-c2ccc(Cl)cc2)nc2c(Cl)cc(Cl)cc12` (configuration not stated), the growth inhibition in assay [1] and in assay [4] was 97% (active) in each case. For the same molecule, the inhibition is -12% in assay [2] and 1% in assay [3]. Also, the result in assay [5], in assay [6], in assay [7] and in assay [8] was inactive.

Take `CC(=O)Nc1ccc(OCCCCN(Cc2ccccc2C(F)(F)F)c2ccc(C(F)(F)F)c(C#N)c2)c(Cl)c1`: the growth inhibition in assay [1] and in assay [4] was 96% (active) throughout. Also, the inhibition was 14% in assay [2] and -1% in assay [3]. Besides, the outcome in assay [5], in assay [6], in assay [7] and in assay [8] was inactive.

For `O=C(NCCc1ccccc1)N(Cc1cccc(-c2ccc(CNC3CCCC3)cc2)c1)C1CCN(Cc2ccccc2)CC1`, the growth inhibition is 84% (active) in assay [1] and 98% (active) in assay [4]. Moreover, the inhibition was 36% in assay [2] and 0% in assay [3]. Further, the result in assay [5], in assay [6], in assay [7] and in assay [8] was inactive.

In the case of `COc1ccc(NC2=C(c3ccccc3)C(=O)c3ccccc32)cn1`, the growth inhibition is 84% (active) in assay [1] and 96% (active) in assay [4]. Besides, the figures for the inhibition in assay [2] and in assay [3] were -9% and 2%, respectively. The outcome in assay [5], in assay [6], in assay [7] and in assay [8] was inactive.

With `O=C1OC(c2cc3ccccc3n2S(=O)(=O)c2ccccc2)(c2cc3ccccc3n2S(=O)(=O)c2ccccc2)c2ccccc21`, the growth inhibition in assay [1] was 78% (active); in assay [4], 95% (active). Further, the inhibition in assay [2] is 1%; in assay [3], -1%. Further, the result in assay [5], in assay [6], in assay [7] and in assay [8] was inactive.

For `CC(C)(C)c1ccc2nc(-c3ccc(C(=O)NCCCc4ccccc4)cc3)[nH]c2c1`, the growth inhibition is 14% in assay [1] and 95% (active) in assay [4]. In addition, the inhibition was 11% in assay [2] and 5% in assay [3]. In addition, the outcome in assay [5], in assay [6], in assay [7] and in assay [8] was inactive.

As for `N=C(N)c1ccc(C=CC(=O)NCC(O)CNC(=O)C=Cc2ccc(C(=N)N)cc2)cc1` (configuration not stated), the growth inhibition was 80% (active) in assay [1] and 90% (active) in assay [4]. Besides, the inhibition was -14% in assay [2] and -1% in assay [3]. Further, the result in assay [5], in assay [6], in assay [7] and in assay [8] was inactive.

On to `COc1cc(Cc2cnc(N)nc2N)cc(OCCCCCC(N)=O)c1OC`, for which the growth inhibition in assay [1] was -3%; in assay [4], 90% (active). For the same molecule, the inhibition in assay [2] is -33%; in assay [3], 0%. The result in assay [5], in assay [6], in assay [7] and in assay [8] was inactive.
